Laboratory results taken from PubChem BioAssay (Tox21).
Inconclusive results are not listed. A call without a number means that no potency is given here. The source made the active and inactive calls. Calls follow the shape of the full dose curve.

Test: p53 small molecule agonists, cell-based qHTS assay with rat liver microsomes (AID 1963578)
Conditions: HCT-116 p53RE-bla, beta-lactamase ratio, 16 h; series mostly up to 66 µM
From the text: U.S. Tox21 Program National Center for Advancing Translational Sciences [NCATS] Division of Preclinical Innovation [DPI] U.S. Environmental Protection Agency [EPA] National Institutes of Environmental Health Sciences [NIEHS] National Toxicology Program [NTP] U.S. Food and Drug Administration [FDA] Tox21 Assay Overview: p53, a tumor suppressor protein, is activated following cellular insult, including DNA damage and other cellular stresses. The activation of p53 regulates cell fate by inducing DNA repair, cell cycle arrest, apoptosis, or cellular senescence. The activation of p53, therefore, is a good indicator of DNA damage and other cellular stresses. […] The activation of the reporter gene under culture conditions can be detected by fluorescence intensity. This cell line was used to screen the Tox21 10K compound library in the condition of presence of rat liver microsomes and to identify agonists that activate the p53 signaling pathway after in vitro metabolic activation (Ooka et al., Archive of Toxicology 96:1975-1987, 2022).
Tox21 Assay Protocol Summary: The p53RE-bla cells were dispensed at 4,000cells/3ul/well in 1536-well black-clear bottom plates. After the assay plates were incubated at 37 C, 5% CO2 incubator for 5 hours, 23 nL of compounds dissolved in DMSO, positive controls or DMSO only was transferred to the assay plate. Following compound addition, 3 uL of rat liver microsomes (Molecular Toxicology, Boone, NC) at final concentration of 0.5 mg/mL and 1uL of Beta-Nicotinamide adenine dinucleotide 2-phosphate (NADPH) at final concentration of 0.5 mg/mL were transferred to the assay plate. The plates were incubated at 37 C for 16 hours. 1 uL of LiveBLAzer detection mixture was added to each well and the plates were incubated at room temperature in the dark for 2 h.

Which Potency does the source give for N#CSCC(=O)O here?
The Potency was “inactive”.

For COCCc1ccccn1, which Potency is on record?
The Potency was “inactive”.

For Nc1ccc(S(=O)(=O)Nc2ccccn2)cc1, which Potency is on record?
Its Potency is “inactive”.

With N#CCC(=O)NN as the compound, how does the Potency read?
The Potency was “inactive”.

For O=C1c2ccccc2C(=O)C1c1ccc2ccccc2n1, which Potency is on record?
The Potency was “inactive”.

Which Potency does the source give for CCCCC here?
Its Potency is “inactive”.

With CC(C)=CCC1=C(O)c2ccccc2C(=O)C1=O as the compound, how does the Potency read?
Its Potency is “inactive”.

For CCCCC(CC)COC(=O)COc1ccc(Cl)cc1C (stereo not given), which Potency is on record?
Its Potency is “inactive”.

With CCOC(=O)CC as the compound, how does the Potency read?
The Potency was “inactive”.

With CC(C)(O)C(=O)c1ccccc1 as the compound, how does the Potency read?
The Potency was “inactive”.

For CCCCCCCCCCCCCCN(CCO)CCO, which Potency is on record?
Its Potency is “inactive”.

With CCO[Si](OCC)(OCC)OCC as the compound, how does the Potency read?
Its Potency is “inactive”.

For COc1cc(OC)nc(NC(=O)NS(=O)(=O)Nc2ccccc2C(=O)N(C)C)n1, which Potency is on record?
The Potency was “inactive”.

For COc1ccc2nc(NC(=O)Nc3ccccc3)sc2c1, which Potency is on record?
The Potency was “inactive”.

For O=C(CCc1ccc(O)cc1)c1c(O)cc(O)cc1O, which Potency is on record?
Its Potency is “inactive”.

With CCCCCCCCCCCC[N+](C)(C)CC(=O)[O-] as the compound, how does the Potency read?
Its Potency is “inactive”.

Which Potency does the source give for CC[N+](C)(CC)CCOC(=O)C(O)(c1ccccc1)C1CCCCC1 (stereo not given) here?
Its Potency is “inactive”.

With C=CC(C)(O)CCCC(C)CCCC(C)CCCC(C)C (stereo not given) as the compound, how does the Potency read?
The Potency was “inactive”.

For CC(C)=CCC1C(=O)N(c2ccccc2)N(c2ccccc2)C1=O, which Potency is on record?
The Potency was “inactive”.

For Cc1c(C(=O)NCCO)[n+](=O)c2ccccc2n1[O-], which Potency is on record?
The Potency was “inactive”.

For CCN1CCN(c2cc3c(cc2F)c(=O)c(C(=O)O)cn3C2CC2)CC1, which Potency is on record?
Its Potency is “inactive”.

With CN(C)CCC=C1c2ccccc2C=Cc2ccccc21 as the compound, how does the Potency read?
Its Potency is “inactive”.

For CCN(CC)CCNC(=O)COc1ccc(Cl)cc1, which Potency is on record?
The Potency was “inactive”.

For COC(=O)/C=C\C(=O)O, which Potency is on record?
The Potency was “inactive”.

For Oc1cc2ccccc2cc1O, which Potency is on record?
The Potency was “inactive”.

With CCc1ccc(O)c(OC)c1 as the compound, how does the Potency read?
The Potency was “inactive”.

Which Potency does the source give for Cc1ncc([N+](=O)[O-])n1CC(C)O (stereo not given) here?
Its Potency is “inactive”.

For Nc1ccc(S(=O)(=O)O)c(N)c1, which Potency is on record?
Its Potency is “inactive”.

For CO[Si](CCCS)(OC)OC, which Potency is on record?
Its Potency is “inactive”.

Which Potency does the source give for C1CC(COCC2CO2)CCC1COCC1CO1 (stereo not given) here?
Its Potency is “inactive”.

For ICCc1ccccc1, which Potency is on record?
Its Potency is “inactive”.

For COc1cc2c(cc1N)oc1ccccc12, which Potency is on record?
Its Potency is “inactive”.

For CN1CN(C)CN(C)C1, which Potency is on record?
Its Potency is “inactive”.

With NC(=O)C1(N2CCCCC2)CCN(CCCC(=O)c2ccc(F)cc2)CC1 as the compound, how does the Potency read?
Its Potency is “inactive”.

For Cc1occc1C(=O)Nc1ccc(C(=O)N2CCC(F)(F)/C(=C\C(=O)N3CCC(N4CCCCC4)CC3)c3ccccc32)cc1, which Potency is on record?
Its Potency is “inactive”.

With CCCCCCCC/C=C\CCCCCCCCCCCC(=O)O as the compound, how does the Potency read?
Its Potency is “inactive”.

With CCOC(=O)[C@H](CCc1ccccc1)N[C@@H](C)C(=O)N1Cc2cc(OC)c(OC)cc2C[C@H]1C(=O)O as the compound, how does the Potency read?
The Potency was “inactive”.

With OC[C@@H](O)C(O)[C@@H](O)CO (stereo not given in full) as the compound, how does the Potency read?
The Potency was “inactive”.

Which Potency does the source give for CC(=O)OC1CCCCC1 here?
The Potency was “inactive”.

For O=C(Oc1ccccc1)c1ccccc1C(=O)Oc1ccccc1, which Potency is on record?
Its Potency is “inactive”.
